According to PubChem BioAssay (Tox21):
Inconclusive results are not listed. Calls of active or inactive are those of the source. Unless noted, calls come from the whole dose curve. Square brackets hold non-standard residues; d marks the D form. Peptide text beside a SMILES is read from it. * marks the point of attachment. Sta = CC(C)C[C@H](N)[C@@H](O)CC(=O)O; Isovaleryl = CC(C)CC(=O)*

Key:
[1] = Nuclear factor erythroid 2-related factor 2/antioxidant responsive element (Nrf2/ARE) small molecule agonists: qHTS cell viability counter screen in human keratinocytes (AID 1919968; active = well fitted curve in the direction sought with a large enough effect in the repeat runs; an effect the other way counts as inactive or inconclusive; note: nearly all actives have a fitted effect of over 55% in size; note: potency is the fitted concentration of half-maximal effect)
How it was run: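 After a 5 h attachment period, ARE-reporter keratinocytes were dosed with compounds in DMSO and then cultured 23 h at 37 C. Cell viability came from CellTiter-Fluor signal read after a further 1 h.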

[2] = biological target: Gonadotropin-releasing hormone receptor (Homo sapiens) (UniProt P30968); assay: Human gonadotropin-releasing hormone receptor (GnRHR) small molecule agonists, calcium flux assay in GnRHR-HEK293 cells (AID 1920063); note: nearly all actives have a fitted effect of over 35% in size; note: potency is the fitted concentration of half-maximal effect
Chain of Gonadotropin-releasing hormone receptor (Homo sapiens) (P30968 whole entry, looked up): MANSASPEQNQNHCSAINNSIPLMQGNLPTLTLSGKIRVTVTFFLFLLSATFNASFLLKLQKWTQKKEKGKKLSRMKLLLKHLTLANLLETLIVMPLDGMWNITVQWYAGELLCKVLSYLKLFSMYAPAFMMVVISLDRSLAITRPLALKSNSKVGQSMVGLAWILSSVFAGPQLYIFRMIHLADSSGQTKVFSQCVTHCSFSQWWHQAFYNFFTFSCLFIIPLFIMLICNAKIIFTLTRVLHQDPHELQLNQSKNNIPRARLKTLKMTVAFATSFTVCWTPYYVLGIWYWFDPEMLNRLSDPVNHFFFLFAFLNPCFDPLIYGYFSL
How it was run: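 We seeded human GnRHR-expressing HEK293 cells for 18 hours, loaded them with calcium dye for an hour at 37 C, added test compounds, and recorded fluorescence intensity kinetically for three minutes.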

[3] = biological target: KiSS-1 receptor (Homo sapiens) (UniProt Q969F8); assay: Human kisspeptin (KISS1R) small molecule agonists, calcium flux assay in KISS1R-HEK293 cells (AID 1920064; active = well fitted curve in the direction sought with a large enough effect in the repeat runs; an effect the other way counts as inactive or inconclusive)
Chain of KiSS-1 receptor (Homo sapiens) (Q969F8 whole entry, looked up): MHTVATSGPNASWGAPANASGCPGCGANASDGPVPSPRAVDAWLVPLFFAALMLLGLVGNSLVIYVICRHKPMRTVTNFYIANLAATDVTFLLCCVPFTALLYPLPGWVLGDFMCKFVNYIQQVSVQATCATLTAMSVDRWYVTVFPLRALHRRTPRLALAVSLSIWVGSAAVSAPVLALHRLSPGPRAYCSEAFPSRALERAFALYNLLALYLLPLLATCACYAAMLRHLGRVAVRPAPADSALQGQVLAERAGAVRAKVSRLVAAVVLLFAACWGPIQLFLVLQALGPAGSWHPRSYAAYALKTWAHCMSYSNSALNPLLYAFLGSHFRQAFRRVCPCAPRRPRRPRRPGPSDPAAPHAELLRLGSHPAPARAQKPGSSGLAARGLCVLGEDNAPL
How it was run: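 Kinetic calcium assay, 1 s sampling over 3 min at Ex/Em 480/540, in HEK293 cells engineered with human KISS1R; compounds delivered in DMSO after 1 h dye loading.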

[4] = G protein-coupled receptor (GPCR) small molecule agonists, calcium flux assay: HEK293 wild type cell line counter screen (AID 1920065)
How it was run: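 Calcium-sensitive dye, loaded 1 h at 37 C into cells cultured 18 h, reports compound-evoked calcium release as fluorescence (Ex/Em 480/540), measured over 3 min. Agonist mode; 15-point titrations, triplicate.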

[5] = p53 small molecule agonists, cell-based qHTS assay with human liver microsomes (AID 1963577)
How it was run: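 Compounds act here after metabolic activation: human liver microsomes and NADPH, both at 0.5 mg/mL final, were co-added to p53RE-bla cells. Incubation ran 16 h at 37 C, followed by LiveBLAzer detection.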

[6] = p53 small molecule agonists, cell-based qHTS assay with rat liver microsomes (AID 1963578)
How it was run: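 Read-out is beta-lactamase reporter fluorescence (LiveBLAzer, 2 h, room temperature, dark) in p53RE-bla cells treated 16 h at 37 C with compound, rat liver microsomes and NADPH, both 0.5 mg/mL final.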

[7] = p53 small molecule agonists, cell-based qHTS assay with human liver microsomes: qHTS cell viability counter screen (AID 1963579); note: nearly all actives have a fitted effect of over 45% in size
How it was run: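 Cells carrying the p53 response-element beta-lactamase reporter are treated for 16 h at 37 C with test compounds in the presence of human liver microsomes and NADPH (both 0.5 mg/mL final); ATP-based CellTiter-Glo luminescence then reports viability.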

[8] = p53 small molecule agonists, cell-based qHTS assay with rat liver microsomes: qHTS cell viability counter screen (AID 1963580); note: nearly all actives have a fitted effect of over 45% in size
How it was run: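 Intracellular ATP, by CellTiter-Glo luminescence, defines viability. HCT-116 p53RE-bla cells, 4,000 per well, were compound-treated in the presence of rat liver microsomes and NADPH for 16 h at 37 C.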

[9] = p53 small molecule agonists, cell-based qHTS assay: qHTS cell viability counter screen (AID 1963581); note: nearly all actives have a fitted effect of over 45% in size
How it was run: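 Following 5 h attachment, HCT-116 p53RE-bla cells took up compound for 16 h at 37 C; the reporter was read with B/G FRET substrate (2 h RT), and viability then via CellTiter-Glo ATP luminescence.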

[10] = p53 small molecule agonists, cell-based qHTS assay (AID 1963582; active = well fitted activation curve with a large enough effect in the signal ratio in the repeat runs, not every such curve was filed as active; the % refers to the signal ratio)
How it was run: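 In this cell-based concentration-response screen, a p53 response element drives beta-lactamase; cells received DMSO-borne compounds after 5 h culture and were incubated a further 16 h before FRET substrate development.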

[11] = biological target: 5-hydroxytryptamine receptor 2A (Homo sapiens) (UniProt P28223); assay: 5-hydroxytryptamine receptor 2A (HTR2A) small molecule antagonists, cell-based qHTS assay (AID 1963586); note: nearly all actives have a fitted effect of over 45% in size
Chain of 5-hydroxytryptamine receptor 2A (Homo sapiens) (P28223 whole entry, looked up): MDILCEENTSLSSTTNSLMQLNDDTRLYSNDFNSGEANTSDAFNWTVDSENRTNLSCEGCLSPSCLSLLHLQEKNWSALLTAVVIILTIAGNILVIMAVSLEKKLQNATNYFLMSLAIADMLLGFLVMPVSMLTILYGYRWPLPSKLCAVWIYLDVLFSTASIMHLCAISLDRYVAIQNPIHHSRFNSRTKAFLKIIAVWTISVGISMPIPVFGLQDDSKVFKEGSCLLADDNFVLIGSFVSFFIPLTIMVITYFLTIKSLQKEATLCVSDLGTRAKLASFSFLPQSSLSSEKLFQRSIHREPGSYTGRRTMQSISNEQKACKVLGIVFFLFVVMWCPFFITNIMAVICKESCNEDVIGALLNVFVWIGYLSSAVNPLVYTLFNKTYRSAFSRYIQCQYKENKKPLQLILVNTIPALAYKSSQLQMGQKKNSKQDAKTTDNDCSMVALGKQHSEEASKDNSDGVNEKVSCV
How it was run: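 Antagonist-mode intracellular calcium assay: DOI (4 nM) added after 5 min compound pre-incubation at room temperature to dye-loaded HTR2A-CHO cells. Fluorescence followed for 3 min, sampled every second.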

[12] = biological target: 5-hydroxytryptamine receptor 2A (Homo sapiens) (UniProt P28223); assay: 5-hydroxytryptamine receptor 2A (HTR2A) small molecule agonists, cell-based qHTS assay (AID 1963587); note: nearly all actives have a fitted effect of over 30% in size
How it was run: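 Kinetic calcium-flux fluorescence (2 min, 1 sec intervals) after compound addition in agonist mode. HTR2A-CHO cells were cultured 18 h, then dye-loaded 1 h at 37 C.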

[13] = biological target: Muscarinic acetylcholine receptor M1 (Homo sapiens) (UniProt P11229); assay: Cholinergic receptor muscarinic 1 (CHRM1) small molecule antagonists, cell-based qHTS assay (AID 1963588); note: nearly all actives have a fitted effect of over 40% in size
Chain of Muscarinic acetylcholine receptor M1 (Homo sapiens) (P11229 whole entry, looked up): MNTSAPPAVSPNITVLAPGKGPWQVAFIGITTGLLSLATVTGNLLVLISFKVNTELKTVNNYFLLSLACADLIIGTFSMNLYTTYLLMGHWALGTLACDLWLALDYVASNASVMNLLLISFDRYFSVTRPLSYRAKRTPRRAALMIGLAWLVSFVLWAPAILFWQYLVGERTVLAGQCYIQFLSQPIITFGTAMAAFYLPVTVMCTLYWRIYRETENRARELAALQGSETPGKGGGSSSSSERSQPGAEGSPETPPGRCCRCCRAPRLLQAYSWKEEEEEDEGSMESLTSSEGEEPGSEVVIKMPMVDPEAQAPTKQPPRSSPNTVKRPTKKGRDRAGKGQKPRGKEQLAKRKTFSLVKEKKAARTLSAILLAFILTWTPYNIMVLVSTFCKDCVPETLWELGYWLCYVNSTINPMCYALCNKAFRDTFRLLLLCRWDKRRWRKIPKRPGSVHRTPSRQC
How it was run: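 CHRM1-CHO calcium-flux assay, antagonist mode. Cells were seeded 18 h, dye-loaded 1 h at 37 C and given compound for 5 min at RT, then acetylcholine was added at 50nM. FDSS fluorescence was read 3 min; 15 concentrations, three runs.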

[14] = biological target: Muscarinic acetylcholine receptor M1 (Homo sapiens) (UniProt P11229); assay: Cholinergic receptor muscarinic 1 (CHRM1) small molecule agonists, cell-based qHTS assay (AID 1963589); note: nearly all actives have a fitted effect of over 35% in size
How it was run: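 Measures agonist-induced intracellular calcium rise. Stable human CHRM1 CHO line, 1 h dye load at 37 C, compounds from DMSO, kinetic fluorescence read.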

[15] = cAMP Responsive Elements (CRE) small molecule agonists, cell-based qHTS assay (AID 1963590)
How it was run: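 A CRE-responsive beta-lactamase reporter in HEK 293T cells was used. Treatment ran 3 h at 37 C; detection used LiveBLAzer B/G FRET substrate for 2 h at room temperature.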

[16] = cAMP Responsive Elements (CRE) small molecule antagonists, cell-based qHTS assay (AID 1963591; active = well fitted inhibition curve with a large enough effect in the signal ratio in the repeat runs, not every such curve was filed as active; the % refers to the signal ratio)
How it was run: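 HEK293T cells carrying a CRE-driven beta-lactamase reporter receive compound and NKH477 (0.25 uM final) for 3 h. Fluorescence from LiveBLAzer B/G FRET substrate is read after 2 h at room temperature.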

[17] = biological target: Beta-2 adrenergic receptor (Homo sapiens) (UniProt P07550); assay: Adrenergic beta2 receptor (ADRB2) small molecule antagonists, cell-based qHTS assay (AID 1963592); note: series mostly up to about 92 µM; nearly all actives have a fitted effect of over 50% in size
Chain of Beta-2 adrenergic receptor (Homo sapiens) (P07550 whole entry, looked up): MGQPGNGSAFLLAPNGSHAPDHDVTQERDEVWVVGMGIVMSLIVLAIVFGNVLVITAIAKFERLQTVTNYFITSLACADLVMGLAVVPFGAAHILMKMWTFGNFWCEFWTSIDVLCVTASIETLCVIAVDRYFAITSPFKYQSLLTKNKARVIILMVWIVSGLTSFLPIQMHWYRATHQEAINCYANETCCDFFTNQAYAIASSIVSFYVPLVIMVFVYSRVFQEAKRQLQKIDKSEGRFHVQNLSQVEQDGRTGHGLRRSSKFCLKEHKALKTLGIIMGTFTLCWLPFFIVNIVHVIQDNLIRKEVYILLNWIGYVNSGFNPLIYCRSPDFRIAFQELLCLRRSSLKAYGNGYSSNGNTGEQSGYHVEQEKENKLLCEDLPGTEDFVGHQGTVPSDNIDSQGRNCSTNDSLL
How it was run: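 Cells (CHO, stable ADRB2 overexpression) incubated 18-20hr at 37C; compounds added from DMSO; agonist mix (1nM isoproterenol, 100uM IBMX, 25uM Ro-20-1724) added; 0.5hr RT; d2-cAMP and anti-cAMP-cryptate added; 1hr RT; 665/615 nm read.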

[18] = biological target: D(2) dopamine receptor (Homo sapiens) (UniProt P14416); assay: Dopamine D2 receptor (DRD2) small molecule agonists, cell-based qHTS assay (AID 1963594); note: nearly all actives have a fitted effect of over 35% in size
Chain of D(2) dopamine receptor (Homo sapiens) (P14416 whole entry, looked up): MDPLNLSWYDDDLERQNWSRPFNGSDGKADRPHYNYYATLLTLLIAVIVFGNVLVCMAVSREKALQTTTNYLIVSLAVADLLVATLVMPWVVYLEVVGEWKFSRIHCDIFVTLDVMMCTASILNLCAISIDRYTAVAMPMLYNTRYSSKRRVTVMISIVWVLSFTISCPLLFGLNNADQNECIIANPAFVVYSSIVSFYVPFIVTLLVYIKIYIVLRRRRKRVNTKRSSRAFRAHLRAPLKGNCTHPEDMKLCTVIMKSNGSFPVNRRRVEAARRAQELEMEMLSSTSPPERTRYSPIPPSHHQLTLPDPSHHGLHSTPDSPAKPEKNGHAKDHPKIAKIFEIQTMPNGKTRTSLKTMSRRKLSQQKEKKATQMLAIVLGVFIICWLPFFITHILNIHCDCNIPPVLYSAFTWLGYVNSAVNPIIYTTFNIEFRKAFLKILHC
How it was run: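 cAMP accumulation in DRD2-HEK293 cells measured by HTRF after 1 h detection; compounds added 10 min before NKH477 (200nM […]) forskolin-analogue stimulation, 30 min at room temperature, with Ro20-1724 present at 0.1 mM final.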

[19] = biological target: D(2) dopamine receptor (Homo sapiens) (UniProt P14416); assay: Dopamine D2 receptor (DRD2) small molecule antagonists, cell-based qHTS assay (AID 1963595; active = well fitted inhibition curve with a large enough effect in the signal ratio in the repeat runs, with a control signal flat; the % refers to the signal ratio)
How it was run: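 HTRF cAMP read-out at 665 and 620 nm emission (340 nm excitation). Antagonist mode: compounds were tested against 12 nM quinpirole in DRD2-HEK293 cells, with 200 nM NKH477 raising cAMP and 0.1 mM Ro20-1724 blocking its breakdown.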

[20] = biological target: Beta-2 adrenergic receptor (Homo sapiens) (UniProt P07550); assay: Adrenergic beta2 receptor (ADRB2) small molecule agonists, cell-based qHTS assay (AID 1963593);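 note: CHO cells stably overexpressing human ADRB2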
How it was run: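 CHO cells stably over-expressing ADRB2 were plated overnight at 37C, then dosed with compounds plus a stimulation mix containing 100uM IBMX and 25uM Ro-20-1724 for 0.5hr at room temperature. cAMP was measured by HTRF competition, 1hr.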

Measured: Potency

CCOC(=O)CCCCCCCCC(=O)OCC
not listed: [20]
inactive: all other assays above

C/C=C/C(=O)OCC(C)C
not listed: [2] | [3] | [10] | [13] | [20]
inactive: all other assays above

CCCCC
active: [2] 38.3 µM
not listed: [20]
inactive: all other assays above

Cc1cc(C)c(O)c(C(C)(C)C)c1
not listed: [11] | [12] | [13] | [15] | [17]
inactive: all other assays above

COC(=O)[C@H]1[C@H]2C[C@@H]3c4[nH]c5cc(OC)ccc5c4CCN3C[C@H]2C[C@@H](OC(=O)COc2ccc(OC)cc2)[C@@H]1OC
not listed: [2] | [3] | [15] | [16] | [17] | [18] | [20]
inactive: all other assays above

CN(C)CCN(C)CCN(C)C
not listed: [11] | [12] | [20]
inactive: all other assays above

O=C1Nc2cc(Cl)ccc2Oc2ccccc21
not listed: [2] | [3] | [9] | [11] | [14] | [16] | [20]
inactive: all other assays above

Cc1ccc2c(Cl)cc(Cl)c(O)c2n1
not listed: [13] | [20]
inactive: all other assays above

CCOc1cc([N+](=O)[O-])c(OCC)cc1N1CCOCC1
not listed: [15] | [16] | [17] | [19] | [20]
inactive: all other assays above

CCCCCN(CCCCC)C(=O)C(CCC(=O)O)NC(=O)c1ccc(Cl)c(Cl)c1 (stereo not drawn)
not listed: [2] | [3] | [9] | [10] | [12] | [15] | [16] | [20]
inactive: all other assays above

COc1c(N2CCNC(C)C2)c(F)cc2c(=O)c(C(=O)O)cn(C3CC3)c12 (stereo not drawn)
not listed: [11] | [12] | [13] | [14] | [20]
inactive: all other assays above

O=S(=O)(O)c1ccc(N=Nc2c(O)ccc3ccccc23)cc1
active: [1] 61.1 µM
not listed: [9] | [10] | [11] | [15] | [16] | [19] | [20]
inactive: all other assays above

O=C1C=CCCC1
not listed: [8] | [9] | [20]
inactive: all other assays above

Cc1nc(-c2ccc(OCC(C)C)c(C#N)c2)sc1C(=O)O
not listed: [10] | [15] | [16] | [17] | [20]
inactive: all other assays above

CC(C)CC(=O)N[C@H](C(=O)N[C@H](C(=O)N[C@@H](CC(C)C)[C@@H](O)CC(=O)N[C@@H](C)C(=O)N[C@@H](CC(C)C)[C@@H](O)CC(=O)O)C(C)C)C(C)C (Isovaleryl-VV[Sta]A[Sta]-OH)
not listed: [10] | [11] | [12] | [13] | [14] | [20]
inactive: all other assays above

CCNS(=O)(=O)c1ccc(C)cc1
not listed: [9] | [11]
inactive: all other assays above
